In PubChem BioAssay:
Calls of active or inactive are those of the source. Unless noted, how the calls were made is not given here.

How the values were obtained:
[1] = system: Wnt5a (protein binding on small-molecule microarray); assay: Wnt5a binders on small-molecule microarray, primary screen, biophysical, 635/667 nm fluorescence (AID 1142); conditions: 635 nm fluorescence, higher = more signal;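 further: fluorescence read at 667 nm with signal to noise per printed feature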
[2] = cell viability in Huh7 cells, primary screen, cytotoxicity control for HCV replication inhibitor project, CellTiter-Glo luminescence, basal, 48 h (AID 1143); conditions: Huh7 HCV replicon, higher = more signal, called active from +8 up or from −8 down;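 further: Huh7 hepatoma cells carrying a hepatitis C replication reporter with no stimulus; test concentration not given here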
[3] = P. aeruginosa biofilm formation inhibitors, primary screen, PAO1 strain, BacTiter-Glo luminescence, LB-PBS (AID 1144); conditions: 12 h, higher = more signal
[4] = CREB reporter modulators without forskolin, primary screen, cell-based, PC12, CRE-LacZ reporter, unstimulated (AID 1145); conditions: no forskolin, luminescence, 4.5 h, higher = more signal, called active from +8 up or from −8 down
[5] = CREB reporter modulators under forskolin, primary screen, cell-based, PC12, CRE-LacZ reporter, forskolin-stimulated (AID 1146); conditions: luminescence, 4.5 h, higher = more signal, called active from +8 up or from −8 down;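 further: PC12 cells with 6xCRE LacZ reporter stimulated by forskolin 10 µM; beta-galactosidase reporter signal reflecting CREB driven transcription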
[6] = molecular target: Streptavidin (Streptomyces avidinii) (UniProt P22629); assay: streptavidin binders on small-molecule microarray, primary screen, artefact control for SMM compound annotation, biophysical, 635/667 nm fluorescence (AID 1147); conditions: streptavidin binding, higher = more signal;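 further: signal reflects streptavidin binding to arrayed compounds as a control protein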
Streptavidin (Streptomyces avidinii), sequence (P22629 whole entry, looked up): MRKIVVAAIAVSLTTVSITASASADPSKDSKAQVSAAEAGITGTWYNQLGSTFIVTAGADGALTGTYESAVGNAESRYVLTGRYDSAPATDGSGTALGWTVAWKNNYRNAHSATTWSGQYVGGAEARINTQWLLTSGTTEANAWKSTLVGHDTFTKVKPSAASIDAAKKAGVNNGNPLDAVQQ

[7] = small-molecule binders of probe aInhba, primary screen, biochemical, small-molecule microarray, 635/667 nm fluorescence (AID 1148); conditions: higher = more signal;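 further: score merges 667nm spot fluorescence with signal-to-noise for antibody binding to printed compounds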
[8] = molecular target: Torsin-1A (Homo sapiens) (UniProt O14656); assay: torsin A binders from cell lysate, primary screen, small-molecule microarray, wild-type, 635/667 nm (AID 1149); conditions: COS7 hTOR1A-WT lysate, 635 nm fluorescence, higher = more signal
Torsin-1A (Homo sapiens), sequence (O14656 whole entry, looked up): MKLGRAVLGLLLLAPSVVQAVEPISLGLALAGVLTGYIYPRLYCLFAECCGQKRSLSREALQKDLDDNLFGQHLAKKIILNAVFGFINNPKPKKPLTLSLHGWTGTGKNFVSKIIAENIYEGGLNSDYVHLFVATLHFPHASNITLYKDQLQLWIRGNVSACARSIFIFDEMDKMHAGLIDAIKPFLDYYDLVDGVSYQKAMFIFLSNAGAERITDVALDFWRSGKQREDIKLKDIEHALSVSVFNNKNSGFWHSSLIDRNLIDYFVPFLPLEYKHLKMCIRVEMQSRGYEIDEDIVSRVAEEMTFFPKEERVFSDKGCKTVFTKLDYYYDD

[9] = molecular target: Torsin-1A (Homo sapiens) (UniProt O14656); assay: small-molecule binders of mutant TOR1A in lysate, primary screen, cell lysate, small-molecule microarray, COS7 lysate, 635/667 nm fluorescence (AID 1150); conditions: COS7 hTOR1A mutant lysate, 635 nm fluorescence, higher = more signal;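 further: score pools 667 nm emission and signal to noise measuring lysate protein binding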
[10] = system: Sonic hedgehog protein (Shh); assay: small-molecule binders of Shh protein, primary screen, biochemical, small-molecule microarray, 635/667 nm fluorescence (AID 1151); conditions: small-molecule microarray binding, 635 nm fluorescence; higher = more signal;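 further: Shh protein binding to compounds spotted on small-molecule microarray slides; score combines spot fluorescence intensity with signal-to-noise across triplicate slides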
[11] = E. coli DRC41 culture turbidity changes, primary screen, E. coli filamentation inducer project, strain DRC41, OD650, 48 h (AID 1152);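 further: E. coli MC1000 strain DRC41 lacking acrAB efflux pump and sulA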; conditions: E. coli DRC41 (acrAB sulA), higher = more signal, called active from +8 up or from −8 down
[12] = small-molecule binders of probe aLefty1, primary screen, biochemical, small-molecule microarray, 635/667 nm fluorescence (AID 1153); conditions: higher = more signal;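 further: score merges spot fluorescence with signal-to-noise ratio from the scanned slide images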
[13] = PSAC antagonists in infected red cells, primary screen, cell-based, P. falciparum Indochina, OD700, 1 h (AID 1154); conditions: P. falciparum Indochina infected RBC osmotic lysis, higher = more signal, called active from +8 up or from −8 down
[14] = PSAC antagonists in infected red cells, primary screen, cell-based, P. falciparum Indochina, OD700, 2 h (AID 1155);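 further: lysis reports solute entry through the parasite surface anion channel PSAC; channel blockers reduce lysis of infected cells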; conditions: P. falciparum Indochina infected erythrocytes, osmotic lysis OD700; higher = more signal, called active from +8 up or from −8 down
[15] = osmotic lysis modulators in infected erythrocytes, primary screen, PSAC antagonist project, cell-based, P. falciparum Indochina, OD700, 3 h (AID 1156); conditions: higher = more signal, called active from +8 up or from −8 down
[16] = PSAC antagonists in infected red cells, primary screen, cell-based, P. falciparum Indochina, OD700, 18 h (AID 1157); conditions: P. falciparum Indochina infected erythrocytes, osmotic lysis OD700, 18 h; higher = more signal, called active from +8 up or from −8 down
[17] = modulators of S6 phosphorylation in cells, primary screen, cell-based, A549, cytoblot, luminescence, serum-stimulated (AID 1158); conditions: A549 phospho-S6 cytoblot, 5 h, higher = more signal;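 further: serum-stimulated A549 lung adenocarcinoma cells; signal is phosphorylated S6 detected by cytoblot immunostaining with HRP secondary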
[18] = molecular target: NADPH oxidase 2 (Homo sapiens) (UniProt P04839); assay: NOX2-dependent H2O2 signal modulators, primary screen, NOX inhibitor project, cell-based, HEK293-NOX2, PMA-stimulated, Amplex Red fluorescence (AID 1159); conditions: 45 min, higher = more signal, called active from +8 up or from −8 down; further: test concentration not given here
NADPH oxidase 2 (Homo sapiens), sequence (P04839 whole entry, looked up): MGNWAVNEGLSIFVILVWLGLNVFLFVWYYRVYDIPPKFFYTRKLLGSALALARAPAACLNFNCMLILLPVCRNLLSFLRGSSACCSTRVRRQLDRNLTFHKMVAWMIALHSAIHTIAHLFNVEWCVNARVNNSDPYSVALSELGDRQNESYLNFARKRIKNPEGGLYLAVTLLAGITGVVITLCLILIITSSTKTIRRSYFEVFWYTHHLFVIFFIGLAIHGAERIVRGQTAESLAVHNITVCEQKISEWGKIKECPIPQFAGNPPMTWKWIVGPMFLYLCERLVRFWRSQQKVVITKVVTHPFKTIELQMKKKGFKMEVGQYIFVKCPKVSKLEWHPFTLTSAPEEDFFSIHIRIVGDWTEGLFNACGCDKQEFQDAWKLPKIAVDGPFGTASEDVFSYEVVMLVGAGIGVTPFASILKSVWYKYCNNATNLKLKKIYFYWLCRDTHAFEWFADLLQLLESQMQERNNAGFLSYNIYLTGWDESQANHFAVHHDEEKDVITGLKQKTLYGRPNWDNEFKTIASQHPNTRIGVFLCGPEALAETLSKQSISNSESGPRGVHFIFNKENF

[19] = molecular target: NADPH oxidase 4 (Homo sapiens) (UniProt Q9NPH5); assay: NOX4-dependent H2O2 signal modulators, primary screen, NOX inhibitor project, cell-based, HEK293-NOX4, tetracycline-induced, Amplex Red fluorescence (AID 1160); conditions: 45 min, higher = more signal, called active from +8 up or from −8 down
NADPH oxidase 4 (Homo sapiens), sequence (Q9NPH5 whole entry, looked up): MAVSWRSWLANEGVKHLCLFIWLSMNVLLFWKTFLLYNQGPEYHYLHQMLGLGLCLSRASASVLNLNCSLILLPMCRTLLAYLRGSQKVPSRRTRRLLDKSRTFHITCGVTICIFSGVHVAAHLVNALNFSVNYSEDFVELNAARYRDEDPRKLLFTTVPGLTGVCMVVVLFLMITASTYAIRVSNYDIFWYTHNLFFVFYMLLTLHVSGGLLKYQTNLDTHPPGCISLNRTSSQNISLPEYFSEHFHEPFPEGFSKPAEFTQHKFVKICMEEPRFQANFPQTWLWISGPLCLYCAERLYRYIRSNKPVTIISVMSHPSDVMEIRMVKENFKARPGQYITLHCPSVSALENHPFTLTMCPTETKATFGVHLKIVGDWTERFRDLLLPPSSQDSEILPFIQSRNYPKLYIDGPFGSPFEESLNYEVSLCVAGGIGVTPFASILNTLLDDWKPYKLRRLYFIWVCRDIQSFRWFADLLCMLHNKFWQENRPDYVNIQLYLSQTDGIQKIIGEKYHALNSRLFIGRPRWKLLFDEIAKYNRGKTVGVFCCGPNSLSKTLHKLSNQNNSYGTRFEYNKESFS

[20] = molecular target: NADPH oxidase 5 (Homo sapiens) (UniProt Q96PH1); assay: NOX5-dependent H2O2 signal modulators, primary screen, NOX inhibitor project, cell-based, HEK293-NOX5, Amplex Red fluorescence (AID 1161); conditions: HEK293-NOX5, ionomycin, 45 min, higher = more signal
NADPH oxidase 5 (Homo sapiens), sequence (Q96PH1 whole entry, looked up): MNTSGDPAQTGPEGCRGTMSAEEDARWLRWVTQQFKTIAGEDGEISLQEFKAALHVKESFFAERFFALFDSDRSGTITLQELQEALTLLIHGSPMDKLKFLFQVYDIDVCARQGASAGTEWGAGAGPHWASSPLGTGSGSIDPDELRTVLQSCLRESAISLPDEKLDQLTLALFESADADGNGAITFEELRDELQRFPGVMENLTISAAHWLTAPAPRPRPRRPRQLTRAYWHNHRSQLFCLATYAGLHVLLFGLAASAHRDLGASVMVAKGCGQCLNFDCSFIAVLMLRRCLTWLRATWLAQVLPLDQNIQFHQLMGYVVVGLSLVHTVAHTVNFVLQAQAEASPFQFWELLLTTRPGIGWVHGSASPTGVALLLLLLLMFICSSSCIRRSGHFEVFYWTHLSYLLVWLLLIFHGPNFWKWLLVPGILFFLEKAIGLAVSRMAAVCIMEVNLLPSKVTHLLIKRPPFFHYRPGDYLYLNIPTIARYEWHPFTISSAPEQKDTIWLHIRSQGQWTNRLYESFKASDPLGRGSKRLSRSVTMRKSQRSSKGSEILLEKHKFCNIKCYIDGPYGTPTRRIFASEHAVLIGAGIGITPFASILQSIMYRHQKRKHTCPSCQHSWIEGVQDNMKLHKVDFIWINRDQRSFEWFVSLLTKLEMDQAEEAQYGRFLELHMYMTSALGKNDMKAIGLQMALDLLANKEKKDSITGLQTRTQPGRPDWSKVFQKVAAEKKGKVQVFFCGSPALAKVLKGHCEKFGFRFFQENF

Structure (SMILES)	composite z-score [1]	z-score [2]	z-score [3]	z-score [4]	z-score [5]	composite z-score [6]	composite z-score [7]	composite z-score [8]	composite z-score [9]	composite z-score [10]	z-score [11]	composite z-score [12]	z-score [13]	z-score [14]	z-score [15]	z-score [16]	z-score [17]	z-score [18]	z-score [19]	z-score [20]
O=C1O[C@H](c2ccccc2)[C@H](c2ccccc2)N2[C@H]1[C@@H](C(=O)N1CCCCCCC1)[C@]1(C(=O)Nc3ccccc31)[C@H]2c1ccc(O)cc1	2.61	-1.21 (inactive)	0.387 (inactive)	-0.0566 (inactive)	-0.599 (inactive)	4.14	2.28	3.49	3.61	1.55	-0.0491 (inactive)	2.97	0.517 (inactive)	0.435 (inactive)	-0.882 (inactive)	0.19 (inactive)	-0.541	-4.42 (inactive)	-1.03 (inactive)	-3.4
CC(C)C(CO)N1C(=O)[C@@H]2[C@H]3C(=O)OCC=C[C@H]3OC23C=CCN(Cn2nnc4ccccc42)C(=O)[C@@H]13 (stereo not given in full)	-0.257	0.44 (inactive)	0.0585 (inactive)	-0.492 (inactive)	-0.0021 (inactive)	-1.05	-0.231	-0.957	-2.27	-1	0.197 (inactive)	-0.228	0.766 (inactive)	0.123 (inactive)	0.393 (inactive)	0.0882 (inactive)	0.234	0.699 (inactive)	0.247 (inactive)	0.94
CN1C(=O)C2C=CC(C(O)COCc3ccccc3)N(Nc3ccccc3)C2C1=O (stereo not given)	0.122	0.631 (inactive)	-0.0726 (inactive)	1.59 (inactive)	-0.236 (inactive)	0.37	-0.018	-0.24	0.162	0.0686	-0.75 (inactive)	0.167	0.625 (inactive)	0.167 (inactive)	-0.225 (inactive)	0.63 (inactive)	-1.01	-2.32 (inactive)	-4.03 (inactive)	-2.63
C[N+](C)(C)CCCCNC(=O)[C@H]1C[C@H]2C(=O)NCC(=O)N2[C@H]1c1ccc(O)cc1	0.442	0.215 (inactive)	-0.895 (inactive)	-0.398 (inactive)	-0.501 (inactive)	0.158	0.106	0.979	0.672	2.14	0.77 (inactive)	0.242	0.367 (inactive)	0.0681 (inactive)	-0.393 (inactive)	0.0564 (inactive)	-0.0248	-1.51 (inactive)	-0.769 (inactive)	0.226
COC(=O)[C@]1(Cc2ccccc2CN=[N+]=[N-])N=C(c2ccc(OCCCO)cc2)O[C@@H]1c1ccccc1CN=[N+]=[N-]	0.749	-4.12 (inactive)	-0.247 (inactive)	1.6 (inactive)	-1.01 (inactive)	-0.908	-0.0471	-0.355	-0.27	0.353	1.23 (inactive)	0.0962	30.8 (active)	24.1 (active)	1.88 (inactive)	5.85 (inactive)	0.196	-2.35 (inactive)	-0.0356 (inactive)	-1.79
COCCOC(=O)N1C(=O)[C@@]2(c3ccccc31)[C@H](c1ccccc1OCCO)N1[C@H](c3ccccc3)[C@H](c3ccccc3)OC(=O)[C@H]1[C@@H]2C(=O)N1CCc2cc(OC)c(OC)cc2C1	0.212	-3.53 (inactive)	-1.04 (inactive)	0.0736 (inactive)	2.88 (inactive)	0.02	0.255	0.517	0.546	1.24	0.0509 (inactive)	0.433	2.79 (inactive)	1.2 (inactive)	1.68 (inactive)	0.654 (inactive)	0.0753	1.15 (inactive)	0.39 (inactive)	-0.157
O=C1c2ccccc2C(=O)C2CC([C@H]3Oc4ccccc4S(=O)(=O)N4CCC[C@@H]34)=CCC12 (stereo not given in full)	-0.0428	-3.06 (inactive)	0.618 (inactive)	6.12 (inactive)	-1.59 (inactive)	0.161	-0.0471	0.208	0.402	-0.133	1.03 (inactive)	-0.196	8 (inactive)	1.12 (inactive)	-0.0247 (inactive)	0.696 (inactive)	0.127	0.5 (inactive)	-3.1 (inactive)	-0.779
O=C1C2C=CC(C(O)c3ccccn3)N(Nc3ccccc3)C2C(=O)N1c1ccccc1 (stereo not given)	-0.234	0.915 (inactive)	-0.574 (inactive)	1.02 (inactive)	0.497 (inactive)	-0.065	0.0013	-0.265	-0.382	-0.367	-0.803 (inactive)	0.0437	1.67 (inactive)	1.27 (inactive)	-0.167 (inactive)	0.974 (inactive)	-0.721	-1.21 (inactive)	-3.92 (inactive)	-2.84
C[N+](C)(C)CCCCCCNC(=O)[C@@H]1C[C@@H]2C(=O)NCC(=O)N2[C@@H]1c1cccc(OCCO)c1	0.338	-3.36 (inactive)	-1.82 (inactive)	-0.797 (inactive)	-0.933 (inactive)	-0.357	-0.0986	0.335	-0.371	2.16	1.73 (inactive)	0.197	3.17 (inactive)	-1.25 (inactive)	1.56 (inactive)	-1.95 (inactive)	0.927	-2.72 (inactive)	-4.12 (inactive)	-5.67
